INS promoter inh = TRM-6 insulin promoter activity inhibition. TRM-6 cells (human fetal islet line), insulin promoter-eGFP reporter, imaging; reporter expression induced with tamoxifen. inhibition, % at 2 µM. actives 0.9% (n = 130,000). AID 1273;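 active means inhibition above the mean plus 3 SD, with well images judged a real hit on visual review, cut at about 60% in these data, passing the limit was not always enough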
Insulin prom up = MIN6 insulin promoter up-regulation | MIN6 insulin promoter-GFP reporter, high-content imaging; hits give high values | z-score at 5 µM | actives 0.3% (n = 190,000) | AID 1625;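 active means z-score above 3 at 5 µM with at least 500 cells counted in the well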
HCT116 bCat-KO = beta-catenin-lacking colon tumor cell growth suppression | HCT116 beta-catenin knockout viability, CellTiter-Glo, 60 h; hits give low values | viability, % at 10 µM | actives 1.5% (n = 140,000);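 active means viability at or under a set limit, the compound median less 4 SD, cut at about 6% in these data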;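 further: 0% = Hyamine 1622 control at 20 µM and 100% = untreated cell control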
Autophagy mod = autophagy modulation, high-content screen. MEF GFP-LC3 puncta imaging; test concentration mostly 10 µM. calls only at 10 µM (by protocol). actives 0.98% (n = 190,000);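 active means percentage of spot-positive cells more than 3 SD above its plate mean, without a fluorescence outlier flag or 80% toxicity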;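 further: spot-positive cell cutoff set from DMSO-treated cells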
HCT116 PTEN-null = growth suppressors of cells with PTEN tumor suppressor deletion. HCT116 PTEN-null viability, CellTiter-Glo, 60 h; hits give low values. viability, % at 10 µM. actives 1.2% (n = 140,000);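 active means viability at or below a set limit, 4 SD under the median of all tested compounds, cut at about 3.7% in these data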;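 further: PTEN knockout HCT116 line with beta catenin targeted HCT116 as companion control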
L major viab = reduces viability of Leishmania major promastigotes. resazurin fluorescence viability. inhibition, % at 10 µM. actives 9% (n = 200,000). AID 1063; in the data active means inhibition above about 50%;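 further: promastigotes grown with compound for 44 hours at 28 °C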
The depositor's hits bear a star; i = inactive; . = not tested or not shown; + = active, no number. Shown are actives, neighbours in structure and some others; about 9.6% of the full set was active somewhere.

SMILES | INS promoter inh | Insulin prom up | HCT116 bCat-KO | Autophagy mod | HCT116 PTEN-null | L major viab
COc1ccccc1NC(=O)CCN1CCN(Cc2ccccc2)CC1 | -37 | . | 84 | i | 81 | 13
COc1cc(C=O)ccc1OCCSc1ccc(Cl)cc1 | -23 | -0.19 | 107 | i | 94 | 3
C[C@@H](C[C@@H](O)[C@H](O)C(C)(C)O)[C@@H]1CC[C@]2(C)C3=CC[C@H]4C(C)(C)C(=O)CC[C@]4(C)[C@H]3CC[C@@]12C | 5 | -1.4 | 11 | i | 26 | 92*
O=C(CCN1CCCCC1)NNC(=S)NC(=O)c1ccc(Br)cc1 | 13 | -0.52 | . | i | . | 75*
O=C(Cn1cc2c(n1)CCCC2)NCCCN1CCCC1 | . | 0.73 | 97 | i | 102 | -7
CCOC(=O)c1c(NC(=O)CSc2nnc(C)s2)sc2c1CCCCC2 | 18 | -0.65 | 63 | i | 66 | 0
COc1ccc2cc3cc(C(=O)NCCN4CCc5ccccc5C4)sc3nc2c1 | 7 | -0.05 | 80 | i | 83 | 50*
CC1CN(C(=O)c2cc([N+](=O)[O-])cc([N+](=O)[O-])c2)CC(C)O1 (stereo unspecified) | 43 | 2.4 | . | i | . | 2
CC1CCN(C(=O)C2CCN(C(=O)c3cc4sccc4n3Cc3ccc(F)cc3)CC2)CC1 | . | -2.6 | 48 | i | 42 | 67*
Nc1nc2ccccc2n1CCOc1ccccc1Cl | . | -0.3 | 41 | i | 46 | 100*
Oc1cccc(C=NCc2ccccc2)c1 | -11 | -0.89 | 92 | i | 92 | -3
CCC(=O)Nc1cccc(NC(=S)NC(=O)c2ccccc2C)c1 | -14 | -1 | . | i | . | 3
CC(=O)N1CCN(c2ccc([N+](=O)[O-])cc2C#N)CC1 | -17 | 0.12 | . | i | . | -1
O=c1cc(-c2ccco2)oc2c1ccc1ccccc12 | 0 | 0.49 | 88 | i | 78 | -3
CCC1CCCCN1C(=O)CSc1nnc(-c2ccc(Cl)s2)o1 (stereo unspecified) | 8 | -1.2 | 90 | i | 87 | 7
O=C1/C(=C/c2ccc(N3CCOCC3)o2)SC(=Nc2ccccc2)N1CCc1c[nH]c2ccccc12 | . | . | 1.4* | + | 1.4* | 100*
Nn1c(SC/C=C/c2ccccc2)nnc1-c1cccnc1 | -12 | 0.88 | 87 | i | 103 | 0
CCN(CC)CCN(C(=O)c1ccc(S(=O)(=O)N2CCCCC2)cc1)c1nc2cc3c(cc2s1)OCO3 | 75* | 0.85 | . | i | . | 3
Cc1ccc2nc(N(CCCN(C)C)C(=O)c3sc4ccccc4c3Cl)sc2c1 | 39 | -0.15 | 80 | i | 82 | 56*
Cc1ccc(NC(=O)C(NS(=O)(=O)c2cccc3nsnc23)C(C)C)nc1 (stereo unspecified) | . | -0.34 | 90 | i | 95 | 2
COc1cccc(-n2c(CN3CCN(c4ccc(C)cc4)C(C)C3)nc3ccc([N+](=O)[O-])cc3c2=O)c1 (stereo unspecified) | 38 | -0.49 | 69 | i | 59 | 92*
CC(C)CCN1CCN(C2CCN(c3ccc4c(c3)OCO4)CC2)CC1CCO (stereo unspecified) | . | 0.19 | . | i | . | 6
Cc1ccc(Nc2nc(Cl)nc(N(C)C#N)n2)cc1 | -57 | . | 89 | i | 91 | 97*
OCCC1CN(Cc2nc3ccccc3s2)CCN1CCc1ccccc1 (stereo unspecified) | . | -2.5 | . | i | . | 84*
CCn1c(CSc2nc(C)cc(C)n2)nnc1SCC(=O)Nc1cccc2ccccc12 | -62 | -0.36 | 92 | i | 84 | -3
SMILES | INS promoter inh | Insulin prom up | HCT116 bCat-KO | Autophagy mod | HCT116 PTEN-null | L major viab
CCCCCCc1cc2cc(S(=O)(=O)c3ccc(Cl)cc3)c(=O)oc2cc1O | 27 | 0 | 84 | i | 77 | -7
CC(C)(C)OC(=O)N[C@@H](Cc1ccccc1)c1nnc(SCC(N)=O)o1 | . | -1.2 | . | . | . | .
CCOc1cc(CNCCCN2CCOCC2)ccc1OCC(=O)NC(C)(C)C | 6 | . | . | i | . | 1
CCCCn1c(SCC(=O)OC)nc2c1c(=O)n(C)c(=O)n2C | 55 | -0.38 | 101 | i | 95 | -5
Cc1ccc(OCC(O)Cn2c(N)nc3c2c(=O)n(C)c(=O)n3C)cc1 (stereo unspecified) | . | . | . | i | . | -3
CC(=O)CCc1c(C)c2cc(C)ccc2[nH]c1=O | 70* | -1.2 | 86 | i | 101 | 6
Cc1cc(C(=O)N/N=C/c2cc([N+](=O)[O-])ccc2O)c2ccccc2n1 | -10 | -0.15 | 9 | i | 3.0* | 31
COc1ccc(C(=O)C2CCCN(Cc3cccn3-c3cccnc3)C2)cc1OC (stereo unspecified) | . | 0.46 | . | i | . | 8
O=C(/C=C/c1ccc([N+](=O)[O-])s1)N1CCCC1 | . | -0.4 | . | i | . | 88*
CCC(C)NCCOc1ccc(C(C)(C)c2ccccc2)cc1 (stereo unspecified) | . | 0.06 | . | i | . | 100*
CO/C=C\C=C/c1nnn(-c2ccc(Cl)cc2)n1 | . | 0.15 | 63 | i | 57 | 7
CCS(=O)(=O)c1nc(S(=O)(=O)c2ccc(Cl)cc2)c(N2CCc3ccccc3C2)s1 | 13 | -0.12 | 48 | i | 38 | 51*
CCn1c2ccccc2c2cc(NC(=O)CSc3nnc(-c4cccc(Cl)c4)o3)ccc21 | . | -1.7 | 18 | i | 15 | 89*
CCCNCc1cc(Br)ccc1OCC(=O)NCCc1ccccc1 | -10 | -0.54 | 72 | i | 75 | 52*
O=C(NCCOc1nc(N2CCCCC2)nc(N2CCCCC2)n1)Nc1ccccc1 | . | -0.64 | . | i | . | 37
Cc1ccc(C)c(-c2cc(C(=O)Nc3sc(C)c(C)c3C(N)=O)c3ccccc3n2)c1 | . | -1.1 | 36 | i | 29 | 61*
CCOC(=O)c1c(NC(=O)CSc2nnc(-c3ccc(OC)cc3)o2)sc2c1CCC2 | 15 | . | . | + | . | -3
CCOC(=O)c1c(C)[nH]c(N=Nc2cc(C(=O)O)cc(C(=O)O)c2)c1C | . | 0.51 | . | . | . | .
Cc1ccccc1C1C(C#N)=C2N=C(N)c3c(sc4c3CCCCC4)N2C2=C1C(=O)CC(C)(C)C2 (stereo unspecified) | . | -0.2 | 67 | i | 59 | 62*
Cc1nc(Nc2ccccc2)sc1C | . | -0.2 | . | i | . | 10
CCN(CC)CCCOc1ccc(Cl)c(Cl)c1 | -47 | 0.51 | 93 | i | 92 | 83*
Cc1ccc2c(c1)c(C)c(C)n2CC(O)CN1CCCCC1C (stereo unspecified) | . | -0.58 | 85 | i | 78 | 26
CNC(=O)CCn1nc(-c2ccccc2)c2ccccc2c1=O | . | -0.13 | 97 | i | 102 | -4
Cc1ccc(NC(=O)C2CCN(S(=O)(=O)c3c(C)noc3/C=C/c3ccco3)CC2)nc1 | 4 | -0.34 | 60 | i | 57 | 16
CCN(CC)S(=O)(=O)N1CCC(C(=O)NCC2COc3ccccc3O2)CC1 (stereo unspecified) | 23 | 0.33 | 80 | i | 83 | -2
SMILES | INS promoter inh | Insulin prom up | HCT116 bCat-KO | Autophagy mod | HCT116 PTEN-null | L major viab
CCc1ccc(OCCOCC(O)CN2CCN(Cc3ccc(Cl)cc3)CC2)cc1 (stereo unspecified) | -85 | -0.78 | 6 | i | 8 | 96*
CC1CCN(c2ccc(C(=O)NCCc3ccccc3)cn2)CC1 | 38 | -0.7 | 96 | i | 94 | 8
Cc1ccc(S(=O)(=O)N2CCCC2C(=O)N(C)Cc2cccs2)cc1 (stereo unspecified) | -48 | 4.2* | 98 | i | 92 | -4
CCCC[n+]1ccn(-c2nc3ccccc3nc2[N-]S(=O)(=O)c2ccccc2)c1 | -36 | -0.04 | 103 | i | 116 | 54*
COc1ccc(OC)c(/C=N/NC(=O)c2cnccn2)c1 | . | -1.2 | . | . | . | .
COc1ccc(CCNc2nc(-c3ccccn3)cs2)cc1OC | . | -2.3 | . | . | . | .

Screening data: PubChem, several laboratories
